Source: PubChem BioAssay (EPA / NIEHS)
Several values for one entry are separate records, joined by “and”; a condition that tells them apart may be missing. Equal entries are not always repeated. Inconclusive results are not listed. Some compounds were tested as several samples or in several runs, with calls that do not always agree. Activity calls are given as the source filed them. Rule for the calls: active = hit-call score of the fitted dose curve at least 0.9, where 1 is the maximum; inconclusive = response in the unintended direction; inactive = score below 0.9.

The molecules below were run against chicken Estrogen Receptor (ERa), ESR1 (gene 396099) (UniProt P06212) (assay: ATG_chERa_XSP2: Attagene TRANS-FACTORIAL Multi-Species (XSP2) HepG2 Assay for chicken Estrogen Receptor (ERa) (AID 2283817);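 note: actives raise reporter signal above DMSO so AC50 reflects ER activation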).
Protocol: ATG_XSP2_multi-species_TRANS is a cell-based, multiplexed assay created by modifying the existing Attagene TRANS-FACTORIAL system to include a panel of nuclear receptors from some or all the following species: human (Homo sapiens), mouse (Mus musculus), frog (Xenopus laevis), zebrafish (Danio rerio), chicken (Gallus gallus), and turtle (Chrysemys picta). The ECOTOX-FACTORIAL format uses HepG2, a human liver cell line, with measurements taken at 24 hours after chemical dosing in a 24-well plate. Xsp2 included 3 nM 6-alpha-fluorotestosterone and 1.5 nM norgestrel to stimulate the androgen receptor.ATG_chERa_XSP2 is one of 29 assay components measured or calculated from the ATG_XSP2_multi-species_TRANS assay. It is designed to make measurements of mRNA induction, a form of inducible reporter, as detected with fluorescence intensity signals by Reverse transcription polymerase chain reaction (RT-PCR) and Capillary electrophoresis technology.The assay endpoint ATG_chERa_XSP2 was analyzed in the positive analysis fitting direction relative to DMSO as the negative control and baseline of activity. Using a type of inducible reporter, measures of mRNA for gain-of-signal activity can be used to understand the reporter gene at the transcription factor-level as they relate to the gene ER. Furthermore, this assay endpoint can be referred to as a primary readout, because this assay has produced multiple assay endpoints where this one serves a reporter gene function. To generalize the intended target to other relatable targets, this assay endpoint is annotated to the nuclear receptor intended target family, where the subfamily is steroidal.
Human liver HepG2 cells are transiently transfected with multiple reporter transcription units (MRTUs) in 6-well plates using FuGene 6 reagent (Roche; 3 ml FuGene/1 mg DNA). The MRTU constructs are regulated by a cis-regulating element (promoter). […] A major difference between the CIS and TRANS system is that in CIS activities of endogenous TFs are measured, whereas the TRANS assay evaluates changes in activities of exogenous, chimeric NR-Gal4 proteins. […] At the end of 24 hour incubation, total RNA was isolated using TriZol reagent (Invitrogen). The isolated RNA is then reverse-transcribed using oligo(dT) primer and Mo-MLV reverse transcriptase (Invitrogen) with DNAse I (Ambion) treatment for 30 min. The one-tenth of the produced cDNA was amplified by PCR using Taq DNA polymerase (Invitrogen) and two reporter sequence-specific primers. The PCR products were fluorescently labeled by primer extension with 6-arboxyfluorescein (6-FAM) 5'-labeled reporter sequence-specific primer (2 min at 95 C, 20 s at 68 C and 10 min at 72 C) and these products were digested with 5U of HpaI (New England Biolabs) for 2h at 37 C. The fragments were purified using Qiaquick PCR columns (Qiagen), analyzed on an ABI 3130xL genetic analyzer (Applied Biosystems) with peak positions identified by using a set of X-rhodamine (ROX)-labeled MapMarker1000 molecular weight standards (BioVentures). The raw capillary electrophoresis data was processed using Attagraph software (Attagene).

Sequence of chicken Estrogen Receptor (ERa), ESR1 (gene 396099) (P06212 whole entry, looked up): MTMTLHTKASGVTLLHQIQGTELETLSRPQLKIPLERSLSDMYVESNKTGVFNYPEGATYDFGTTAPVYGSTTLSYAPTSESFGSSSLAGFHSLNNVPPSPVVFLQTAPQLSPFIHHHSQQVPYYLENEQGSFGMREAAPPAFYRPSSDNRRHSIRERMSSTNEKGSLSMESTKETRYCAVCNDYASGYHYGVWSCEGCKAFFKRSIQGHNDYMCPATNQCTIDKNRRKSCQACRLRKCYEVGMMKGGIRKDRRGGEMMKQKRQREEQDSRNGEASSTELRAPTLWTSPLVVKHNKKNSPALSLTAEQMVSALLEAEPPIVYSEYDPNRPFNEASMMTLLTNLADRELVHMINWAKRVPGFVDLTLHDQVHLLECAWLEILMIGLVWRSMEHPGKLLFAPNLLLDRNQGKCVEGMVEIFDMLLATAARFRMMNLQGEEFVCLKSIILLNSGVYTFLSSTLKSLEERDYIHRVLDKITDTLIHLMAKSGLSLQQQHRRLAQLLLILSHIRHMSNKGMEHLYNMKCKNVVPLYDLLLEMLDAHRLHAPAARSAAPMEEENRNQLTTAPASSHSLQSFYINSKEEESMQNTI

Q: For `CC1(C)C(C=C(Cl)Cl)C1C(=O)OCc1cccc(Oc2ccccc2)c1` (stereo not given), which AC50 is on record?
A: Its AC50 is 4.5 µM (active).

Q: Which AC50 does the source give for `CC(C)(c1ccc(O)cc1)c1ccc(O)cc1` here?
A: Its AC50 is 0.501 µM (active).

Q: With `CCCCC(CC)COC(=O)c1ccccc1C(=O)O` (stereo not given) as the molecule, how does the AC50 read?
A: The AC50 was 27.2 µM (active).

Q: Which AC50 does the source give for `N[C@@H](Cc1cc(I)c(Oc2ccc(O)c(I)c2)c(I)c1)C(=O)O` here?
A: The AC50 was 4.3 µM (active).

Q: And the outcome?
A: The outcome was “inactive”.

Q: Which AC50 does the source give for `CCN(Cc1c(F)cccc1Cl)c1c([N+](=O)[O-])cc(C(F)(F)F)cc1[N+](=O)[O-]` here?
A: The AC50 was 2.59 µM (active) and 795 nM (active).

Q: With `O=C(c1ccc(O)cc1O)c1ccc(O)cc1O` as the molecule, how does the AC50 read?
A: The AC50 was 2.81 µM (active).

Q: How did the outcome turn out when `CSC(=O)c1cccc2nnsc12` was run?
A: Its outcome is “inactive”.

Q: For `CC(=O)S[C@@H]1CC2=CC(=O)CC[C@]2(C)[C@H]2CC[C@@]3(C)[C@@H](CC[C@@]34CCC(=O)O4)[C@H]12`, which outcome is on record?
A: The outcome was “inactive”.

Q: With `C#C[C@]1(O)CC[C@H]2[C@@H]3CCC4=CC(=O)CC[C@@H]4[C@H]3CC[C@@]21CC` as the molecule, how does the outcome read?
A: The outcome was “inactive”.

Q: For `CC(C)CCCCCCc1ccc(O)cc1`, which AC50 is on record?
A: Its AC50 is 0.829 µM (active).

Q: `Oc1ccc(C(c2ccc(O)cc2)C(Cl)(Cl)Cl)cc1` was tested. Which AC50 did it give?
A: Its AC50 is 0.11 µM (active).

Q: For `CCCCC(CC)CN1C(=O)C2C3C=CC(C3)C2C1=O` (stereo not given), which outcome is on record?
A: Its outcome is “inactive”.

Q: For `C=CCOC(Cn1ccnc1)c1ccc(Cl)cc1Cl` (stereo not given), which outcome is on record?
A: The outcome was “inactive”.

Q: With `CN(C)C(=O)Nc1ccc(Cl)c(Cl)c1` as the molecule, how does the AC50 read?
A: The AC50 was 32.9 µM (active) and 10.6 µM (active).
